High-throughput results as filed in PubChem.
Shown are actives, neighbours in structure and some others; about 2.7% of the full set was active somewhere.
GALC G270D up: A Novel Cell-Based Assay to Identify Small Molecules for B -Galactocerebrosidase; P54803; 145M-Twi-hGALC-G270D cells (Twitcher mouse brain line with human GALC G270D), HMU-beta-Gal fluorescence, 48 h; Potency, µM (doses to about 57.5 µM), usual class: activators; hit rate 0.1% among 45,000; further: potency means the concentration at half of the fitted maximal effect; 0% is about no effect; nearly all actives have a fitted effect of over 65% in size
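Brain-derived Twitcher mouse 145M-Twi cells stably expressing human GALC-G270D or wild-type GALC, treated live, then residual GALC activity read by fluorescence of HMU-b-Gal substrate (0.1 mM final) in citrate-phosphate buffer pH 5.2 with sodium taurocholate. Signal increase indicates enhancement.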
HTT prom inh: Primary qHTS for Identification of Small Molecule Inhibitors of Huntingtin Promoter Activity; hit rate 0.93% among 48,000; Potency, µM (top dose mostly 57.5 µM), inactives show at the top dose activity change, negative = inhibition, actives largely listed as inhibitors; AID 1508623, 2021; HEK293 HTT promoter firefly luciferase reporter, 24 h; further: potency means the concentration at half of the fitted maximal effect; nearly all actives have a fitted effect of over 50% in size
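Firefly luciferase readout (Dual-Glo, 10 min RT) after 24 h, 37 °C compound exposure (final up to 57.5 uM) of HEK293 reporter cells cultured 24 h beforehand; PTC124 at 50 uM final as control inhibitor; activity scaled vehicle 0%, zero RLU -100%.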
HTT-AS act: Primary qHTS for Identification of Small Molecule Activators of Huntingtin-Antisense Promoter Activity; HEK293 HTT-AS promoter firefly luciferase reporter, 24 h; response scale: percent change from vehicle, -100% = no light; Potency, µM (titrated, usually from 57.5 µM), for inactives: at the highest dose activity change, positive = activation, actives largely listed as activators; hit rate 0.24% among 48,000; AID 1508624, 2021; further: potency means the concentration at half of the fitted maximal effect; nearly all actives have a fitted effect of over 55% in size
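HEK293 cells carrying firefly luciferase reporters were seeded at 2,500 per well in Opti-MEM and cultured for 24 h. They were then treated with compounds at up to 57.5 uM final for 24 h at 37 degrees C before Dual-Glo luminescence readout.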
NTMT1 inhibitor: Primary qHTS for Inhibitors of N-terminal methyltransferase 1 (NTMT1): MTaseGlo Assay; hit rate 2.5% among 59,000; N-terminal Xaa-Pro-Lys N-methyltransferase 1 (Homo sapiens), Q9BV86; Potency, µM (highest dose often 114 µM), for the others: top-dose activity change, negative = inhibition, hits mostly inhibitors; NTMT1 MTase-Glo SAH luminescence, purified enzyme; AID 1645870, 2021;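 further: potency means the concentration at half of the fitted maximal effect; plate controls were DMSO vehicle for no effect and no enzyme for full effect; nearly all actives have a fitted effect of over 65% in size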
Target sequence (Q9BV86 whole entry, looked up): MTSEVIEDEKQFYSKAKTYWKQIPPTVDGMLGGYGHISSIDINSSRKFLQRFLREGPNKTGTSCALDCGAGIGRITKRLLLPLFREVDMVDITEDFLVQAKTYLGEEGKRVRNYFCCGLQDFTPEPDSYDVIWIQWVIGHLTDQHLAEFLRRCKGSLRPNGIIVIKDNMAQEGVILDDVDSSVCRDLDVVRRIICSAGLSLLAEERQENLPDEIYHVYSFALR
DYRK1A inh: Assay for Inhibitors of Dual-Specificity Tyrosine-(Y)-Phosphorylation Regulated Kinase 1A (Kinase-Glo assay); AID 2705, 2010; shares compounds with NTMT1 inhibitor; hit rate 80% among 100; Potency, µM (highest dose often 76.9 µM), inactives show at the top dose activity change, negative = inhibition, hits mostly inhibitors; recombinant DYRK1A, Kinase-Glo ATP depletion luminescence
CLK4 KinaseGlo: Confirmation Assay for Inhibitors of CDC-like Kinase 4 (Kinase-Glo Assay): SAR round 2; shares compounds with NTMT1 inhibitor; recombinant Clk4, Kinase-Glo ATP luminescence, 4.5 h; Potency, µM (highest dose often 76.9 µM), without a hit: at the highest dose activity, negative = inhibition, most hits filed as inhibitors; hit rate 90% among 90; AID 493204, 2011
Sfp qHTS opt: qHTS Assay for Inhibitos of Bacillus subtilis Sfp phosphopantetheinyl transferase (PPTase): Chemistry Optimization Followup | purified Sfp PPTase enzyme activity, qHTS | shares compounds with NTMT1 inhibitor | Potency, µM (series often up to 114 µM), inactives show at the highest dose activity change, negative = inhibition, hits mostly inhibitors | hit rate 78% among 230
HM489 growth: qHTS for Inhibitos of Bacillus subtilis Sfp phosphopantetheinyl transferase (PPTase): Chemistry Optimization Followup in B. Subtilis HM489; AID 540353, 2011; B. subtilis HM489 (acpS-) growth, BacTiter-Glo, 5 h; Potency, µM (highest dose often 114 µM), inactives show at the highest dose activity change, negative = inhibition, actives largely listed as inhibitors; shares compounds with NTMT1 inhibitor; hit rate 50% among 220
Sfp PPTase gel: Gel-Based Assay for Inhibitos of Bacillus subtilis Sfp phosphopantetheinyl transferase (PPTase): Chemistry Optimization Followup | shares compounds with NTMT1 inhibitor | purified Sfp PPTase, gel-based product detection | Potency, µM (highest dose often 250 µM), for inactives: at the top dose activity change, negative = inhibition, actives largely listed as inhibitors | hit rate 54% among 220
Sfp gel: qHTS Assay for Inhibitors of Bacillus subtilis Sfp phosphopantetheinyl transferase (PPTase): Gel Based Assay; Potency, µM (highest dose often 250 µM), for the others: at the top dose activity change, negative = inhibition, hits mostly inhibitors; purified Sfp PPTase, gel-based product detection; AID 602362, 2012; shares compounds with NTMT1 inhibitor; hit rate 90% among 45
Sfp inh SAR2: qHTS Assay for Inhibitors of Bacillus subtilis Sfp phosphopantetheinyl transferase (PPTase): SAR Round 2. shares compounds with NTMT1 inhibitor. purified Sfp enzyme, PPTase activity, qHTS. Potency, µM (highest dose often 57.1 µM), inactives show top-dose activity change, negative = inhibition, usual class: inhibitors. hit rate 87% among 230
hGST ctr: qHTS Assay for Inhibitors of Bacillus subtilis Sfp phosphopantetheinyl transferase (PPTase): SAR in hGST A1-1; shares compounds with NTMT1 inhibitor; hGST A1-1 enzyme activity counter-screen, qHTS; Potency, µM (top dose mostly 114 µM), for inactives: at the top dose activity change, negative = inhibition, usual class: inhibitors; 55 tested, under 10 active; AID 602391, 2012
HSD17B4 inh: Extended Characterization of HPGD Inhibitors: Counterscreen Against HSD17b4. AID 743187, 2013. hit rate 10% among 230. shares compounds with NTMT1 inhibitor. Potency, µM (series often up to 57.1 µM), inactives show at the highest dose activity change, negative = inhibition, most hits filed as inhibitors. purified HSD17B4, estradiol/NAD+, NADH fluorescence
ALDH1A1 inh: Extended Characterization of HPGD Inhibitors: Counterscreen Against ALDH1A1 | shares compounds with NTMT1 inhibitor | recombinant ALDH1A1, NADH fluorescence, propionaldehyde/NAD+ | Potency, µM (series often up to 57.1 µM), inactives show at the highest dose activity change, negative = inhibition, usual class: inhibitors | hit rate 93% among 230 | AID 743195, 2013
Target sequence (P00352 whole entry, looked up): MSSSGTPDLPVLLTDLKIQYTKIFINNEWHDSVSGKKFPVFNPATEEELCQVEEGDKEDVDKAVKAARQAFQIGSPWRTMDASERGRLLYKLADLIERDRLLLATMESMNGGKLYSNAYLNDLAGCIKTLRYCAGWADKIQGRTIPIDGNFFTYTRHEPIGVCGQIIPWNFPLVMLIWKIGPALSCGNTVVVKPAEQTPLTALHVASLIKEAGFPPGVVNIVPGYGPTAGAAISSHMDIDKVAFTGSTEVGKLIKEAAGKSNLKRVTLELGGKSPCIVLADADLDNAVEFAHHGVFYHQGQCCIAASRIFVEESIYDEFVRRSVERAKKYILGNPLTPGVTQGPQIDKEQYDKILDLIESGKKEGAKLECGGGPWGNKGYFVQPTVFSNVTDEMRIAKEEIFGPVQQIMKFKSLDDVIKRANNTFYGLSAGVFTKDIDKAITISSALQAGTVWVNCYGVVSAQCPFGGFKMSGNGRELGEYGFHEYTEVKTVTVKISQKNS
NNMT counter: Counterscreen qHTS for Inhibitors of N-terminal methyltransferase 1 (NTMT1): NNMT MTaseGlo assay. shares compounds with NTMT1 inhibitor. Potency, µM (series often up to 57.1 µM), inactives show at the top dose activity, negative = inhibition, hits mostly inhibitors. NNMT MTase-Glo luminescence, SAH detection. hit rate 10% among 120
* hit, by the source's call; i = inactive; ? = inconclusive; . = no result given; [ ] = remark or other dose. The call rests on the fitted dose curve; in most records, active means well fitted curve in the direction sought with a large enough effect; inconclusive means small, poorly fitted or top-dose-only effect, or another doubt; inactive means no such curve, though single readings can be large; an effect the other way counts as inactive or inconclusive.

SMILES	GALC G270D up	HTT prom inh	HTT-AS act	NTMT1 inhibitor	others
Cc1ccc(-c2cc(C(=O)Nc3ccc(-n4cncn4)cc3)c3ccccc3n2)cc1C	.	.	.	-1%
Nc1ccc(C(=O)Nc2cccc(-c3nc(N4CCOCC4)c4oc5ncccc5c4n3)c2)cn1	.	?	-28%	11%	NNMT counter=-18%
Cc1ccc(CN(C)c2ncnc3ccc(-c4ccc(C(=O)O)o4)cc23)o1	.	.	.	2%	CLK4 KinaseGlo=0.52µM*
Cc1occc1-c1ccc2ncnc(NCCc3cnc[nH]3)c2c1	.	.	.	?	DYRK1A inh=9.2µM*
OC[C@H]1O[C@@H](OCCc2ccccc2)[C@H](O[C@@H]2OC[C@](O)(CO)[C@H]2O)[C@@H](O)[C@@H]1O	.	.	.	5%[29.8 µM]
CC(=O)N[C@@H](CC(=O)O)C(=O)N[C@@H](CCC(=O)O)C(=O)N[C@H](C(=O)N[C@@H](CC(=O)O)C(=O)Nc1ccc2c(C)cc(=O)oc2c1)C(C)C	.	.	.	7%[57.5 µM]
Cc1cc(C)cc(C(=O)Nc2ccc(-c3cn4cccnc4n3)cc2)c1	i	-12%	-22%	?
CN(CC1CCCCC1)c1ncnc2ccc(-c3ccc4c(c3)OCO4)cc12	.	.	.	.	CLK4 KinaseGlo=0.058µM*
CCN(c1cc(C#CCN2CCOCC2)cc(C(=O)NCc2c(C)cc(C)[nH]c2=O)c1C)C1CCC(N(C)CCOC)CC1 (stereo unspecified)	.	.	.	-4%
CC[N+]1(C/C2=C/CCCCCC2)CCC(NC(=O)C2c3cc(Cl)ccc3Oc3ccc(Cl)cc32)CC1 (stereo unspecified)	.	.	.	?	NNMT counter=?
CCN1CCC(n2cc(CNc3cc(Cl)c4ncc(C#N)c(Nc5ccc(F)c(Cl)c5)c4c3)nn2)CC1	.	7%	-2%	2.5µM*	NNMT counter=?
C[C@@H]1O[C@@H](O[C@@H]2[C@@H](O)[C@H](O[C@@H]3[C@@H](O)[C@@H](O)[C@H](O[C@H]4[C@H](OC(=O)[C@]56CCC(C)(C)C[C@H]5C5=CCC7[C@@]8(C)C[C@H](O)[C@H](O[C@@H]9O[C@H](C(=O)O)[C@@H](O)[C@H](O)[C@H]9O)[C@@](C)(CO)C8[C@H](O)C[C@@]7(C)[C@]5(C)C[C@H]6O)O[C@@H](CO)[C@@H]4O)O[C@H]3C)OC[C@H]2O)[C@H](O)[C@H](O)[C@H]1O (stereo partly specified)	.	.	.	11%[6.45 µM]
Nc1ncnc2c1ncn2[C@H]1CCCO1	.	.	.	3%[57.5 µM]
Cc1ccc(CNc2ncnc3ccc(-c4ccoc4)cc23)o1	.	.	.	-5%	DYRK1A inh=6.5µM*
c1nc(NCCc2cnc[nH]2)c2cc(-c3ccoc3)ccc2n1	.	.	.	-2%	DYRK1A inh=4.1µM*
CN(C)c1ccc2nc(NC(=S)N3CCN(c4cccc(C(F)(F)F)c4)CC3)sc2c1	.	.	.	13%[57.5 µM]	Sfp qHTS opt=?;HM489 growth=?;Sfp PPTase gel=20µM*;Sfp inh SAR2=10µM*;HSD17B4 inh=?;ALDH1A1 inh=9.6µM*
CN1CCN(c2ncc3nc(-c4cn(C)c5ccccc45)c(=O)n(Cc4cccs4)c3n2)CC1	.	.	.	.	CLK4 KinaseGlo=-9%
Cc1c(P(=S)(c2ccccc2)c2ccccc2)c2ccccc2n1Cc1ccccc1	.	.	.	7%
O=C(O)c1ccnc2cc(-c3nc4ccccc4n3CCN3CCCCC3)sc12	.	.	.	-18%[57.5 µM]	NNMT counter=-6%
Cc1ccc(O)c([C@H](CCN(C(C)C)C(C)C)c2ccccc2)c1	i	-4%	-9%	?
CCOC(=O)c1ccoc1-c1ccc2ncnc(NCCc3cnc[nH]3)c2c1	.	.	.	-9%	DYRK1A inh=?
